# Data as given in PubChem BioAssay (NCATS).
# Results filed as inconclusive are left out. A call without a number means that no potency is given here. Activity calls are given as the source filed them. Unless noted, calls come from the whole dose curve.
# Key:
# [1] = qHTS for Inhibitors of the Functional Ribonucleoprotein Complex (vRNP) of Lassa (LASV) Arenavirus: LASV Primary Screen - GLuc reporter signal (AID 1347082; calls by dose curve; tested in HEK293 reporter line; note: nearly all actives have a fitted effect of over 60% in size); settings: LASV minigenome vRNP, Gaussia luciferase reporter; series mostly up to 57.5 µM
# [2] = qHTS for Inhibitors of the Functional Ribonucleoprotein Complex (vRNP) of Lassa (LASV) Arenavirus: Viability assay - alamar blue signal for LASV Primary Screen (AID 1347083; calls by dose curve; tested in HEK293 reporter line; note: nearly all actives have a fitted effect of over 80% in size); settings: cell viability, alamar blue fluorescence (LASV minigenome counter-screen); series mostly up to 57.5 µM
# [3] = qHTS for Inhibitors of the Functional Ribonucleoprotein Complex (vRNP) of Lymphocytic Choriomeningitis Arenaviruses (LCMV): Viability assay - alamar blue signal for LCMV Primary Screen (AID 1347085; calls by dose curve; tested in HEK293 reporter line; note: nearly all actives have a fitted effect of over 80% in size); settings: alamar blue viability counter-screen, LCMV vRNP screen cells; series mostly up to 57.5 µM
# [4] = molecular target: Nucleoprotein (Lymphocytic choriomeningitis virus (strain Armstrong)) (UniProt P09992); experiment: qHTS for Inhibitors of the Functional Ribonucleoprotein Complex (vRNP) of Lymphocytic Choriomeningitis Arenaviruses (LCMV): LCMV Primary Screen - GLuc reporter signal (AID 1347086); settings: LCMV minigenome vRNP cell assay, Gaussia luciferase reporter; series mostly up to 57.5 µM; note: nearly all actives have a fitted effect of over 70% in size
# Nucleoprotein (Lymphocytic choriomeningitis virus (strain Armstrong)), sequence (P09992 whole entry, looked up): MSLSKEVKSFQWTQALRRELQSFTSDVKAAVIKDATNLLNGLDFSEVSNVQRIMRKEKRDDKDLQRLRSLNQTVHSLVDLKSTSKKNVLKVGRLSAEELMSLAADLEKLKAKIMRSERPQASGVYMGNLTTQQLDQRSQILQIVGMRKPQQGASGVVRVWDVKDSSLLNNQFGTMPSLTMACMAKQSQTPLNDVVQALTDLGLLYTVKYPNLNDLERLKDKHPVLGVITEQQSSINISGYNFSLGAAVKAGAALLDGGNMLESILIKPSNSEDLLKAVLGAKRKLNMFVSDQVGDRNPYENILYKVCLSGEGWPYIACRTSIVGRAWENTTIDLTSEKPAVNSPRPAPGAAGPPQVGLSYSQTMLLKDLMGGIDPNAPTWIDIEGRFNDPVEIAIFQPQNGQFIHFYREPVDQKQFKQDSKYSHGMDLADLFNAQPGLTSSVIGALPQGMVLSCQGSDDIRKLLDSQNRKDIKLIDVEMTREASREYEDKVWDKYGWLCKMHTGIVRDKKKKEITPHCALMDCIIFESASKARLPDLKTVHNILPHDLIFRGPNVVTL
# Potency is the fitted concentration of half-maximal effect.
SMILES,Potency [1],Potency [2],Potency [3],Potency [4]
C[C@H]1[C@H](C)CC[C@]2(C)CC[C@]3(C)C(=CC(=O)C4[C@@]5(C)CC[C@H](O)C(C)(C)C5CC[C@]43C)[C@H]12 (stereo not given in full),inactive,inactive,inactive,inactive
CCCCCCCCCOC(C)=O,inactive,inactive,inactive,inactive
COc1ccc(C(C)=O)c(O)c1,inactive,inactive,inactive,inactive
CN=CNc1ccc(C)cc1C,inactive,inactive,inactive,inactive
COc1cc2cc(Oc3ccc4ccc(=O)oc4c3)c(=O)oc2cc1O[C@@H]1O[C@H](CO)[C@@H](O)[C@H](O)[C@H]1O,inactive,inactive,inactive,inactive
COC(=O)Nc1ccc(C)c(NC(=O)OC)c1,inactive,inactive,inactive,inactive
C[C@]12CCC3=C4CCC(=O)C=C4CC[C@@H]3[C@H]1CC[C@@]2(O)CC#N,inactive,inactive,inactive,inactive
O=c1[nH]c(=O)c2ncn(C3OC(CO)C(O)C3O)c2[nH]1 (stereo not given),inactive,inactive,inactive,inactive
COc1ccc(C(=O)OCCc2ccc(O)cc2)cc1,inactive,inactive,inactive,inactive
COc1ccc(-c2coc3cc(OC)ccc3c2=O)cc1,inactive,inactive,inactive,inactive
CC(=O)O[C@H]1C(=O)[C@@]2(C)C([C@H](OC(=O)c3ccccc3)[C@]3(O)C[C@H](OC(=O)[C@H](O)[C@@H](NC(=O)c4ccccc4)c4ccccc4)C(C)=C1C3(C)C)[C@]1(OC(C)=O)CO[C@@H]1C[C@H]2O (stereo not given in full),inactive,inactive,inactive,inactive
CC(=O)OCC1=C(C(=O)O)N2C(=O)[C@@H](NC(=O)Cc3ccccc3)[C@H]2SC1,inactive,inactive,inactive,inactive
CCOC(=O)Cc1ccccc1,inactive,inactive,inactive,inactive
O=C(Oc1ccccc1)c1ccccc1C(=O)Oc1ccccc1,inactive,inactive,inactive,inactive
CC(=NNC(=S)N1CCC1)c1ccccn1,27.3 nM (active),43.2 nM (active),38.5 nM (active),24.3 nM (active)
Cn1c(-c2ccccc2)cc(=O)c2ccccc21,inactive,inactive,inactive,inactive
CC1=CC(=O)O[C@@H]1[C@@]1(C)C[C@H]2OC(=O)C[C@H]3[C@@H](C)C(=O)C(O)=C1[C@@]23CO,inactive,inactive,inactive,inactive
COC1=C(C)C(=O)O[C@]12C(=O)C(C)=C1CCCCN3[C@H]([C@@H]4C[C@H](C)C(=O)O4)CC[C@]132,inactive,inactive,inactive,inactive
C=CC(C)(CCC=C(C)C)OC(=O)CC(C)C (stereo not given),inactive,inactive,inactive,inactive
O=C(CCCCO)CCCCCCCC[C@H]1N[C@H](CO)[C@H](O)[C@@H]1O[C@@H]1O[C@H](CO)[C@@H](O)[C@H](O)[C@H]1O,inactive,inactive,inactive,inactive

SMILES,Potency [1],Potency [2],Potency [3],Potency [4]
CC1=C2C(=O)OC(c3ccoc3)C2(C)CCC1 (stereo not given),inactive,inactive,inactive,inactive
COC1CC(C)C(OC)c2cc(O)cc(c2O)NC(=O)C(C)=CC=CC(C)C(OC(N)=O)C(C)=CC(C)C1OC (stereo not given),inactive,inactive,inactive,inactive
CC/C=C/CCO,inactive,inactive,inactive,inactive
CCCSSCCC,inactive,inactive,inactive,inactive
C=CCc1ccc(O)c(-c2cc(CC=C)ccc2O)c1,inactive,inactive,inactive,inactive
COc1cc(C2c3cc4c(c(O)c3CC3COC(=O)C32)OCO4)cc(OC)c1O (stereo not given),inactive,inactive,inactive,inactive
C=C(C)C(O)COc1c2occc2c(OC)c2ccc(=O)oc12 (stereo not given),inactive,inactive,inactive,inactive
CC1CCC2C(C)C3C(CC4[C@@H]5CC=C6C[C@@H](O)CC[C@]6(C)C5CC[C@]34C)N2C1 (stereo not given in full),inactive,inactive,inactive,inactive
CCOC(=O)c1c(C)nc(C)c(C(=O)OCC)c1-c1ccccc1,inactive,inactive,inactive,inactive
CC1(C)C=Cc2c(c3c(c4c(=O)c(-c5ccc(O)cc5)coc24)OC(C)(C)CC3)O1,inactive,inactive,inactive,inactive
O=C(O)Cn1ccnc1,inactive,inactive,inactive,inactive
CCN1CCN(C(=O)N[C@H](C(=O)N[C@@H]2C(=O)N3C(C(=O)O)=C(CSc4nnnn4C)CS[C@@H]23)c2ccc(O)cc2)C(=O)C1=O,inactive,inactive,inactive,inactive
C/C=C1/CN2C3CC1C(CO)(C(=O)OC)C2Cc1c3n(C)c2ccccc12 (stereo not given),inactive,inactive,inactive,inactive
COc1ccc2c(=O)cc(-c3ccccc3)n(C)c2c1,inactive,inactive,inactive,inactive
O=C1N[C@@H](Cc2c[nH]c3ccccc23)C(=O)N[C@H]1Cc1c[nH]c2ccccc12,inactive,inactive,inactive,inactive
COc1cc(C(=O)O)ccc1O,inactive,inactive,inactive,inactive
CCCCCC1C(=O)CCC1CC(=O)OC (stereo not given),inactive,inactive,inactive,inactive
Cn1c(=O)c2nncnc2n(C)c1=O,inactive,inactive,inactive,inactive
O=C(O)c1cc(N(Cc2ccccc2O)Cc2ccccc2O)ccc1O,inactive,inactive,inactive,inactive
CCOC(=O)c1cccc(C(=O)OCC)n1,inactive,inactive,inactive,inactive

SMILES,Potency [1],Potency [2],Potency [3],Potency [4]
CC(=O)c1ccc(-c2cccs2)s1,inactive,inactive,inactive,inactive
O=C1CCCCCCCCCCCCCC1,inactive,inactive,inactive,inactive
CC(=O)OCC=C(C)C,inactive,inactive,inactive,inactive
CN1CCc2cc(Cl)c(O)cc2[C@@H](c2ccccc2)C1,inactive,inactive,inactive,inactive
CC(C=O)Cc1ccc(C(C)C)cc1 (stereo not given),inactive,inactive,inactive,inactive
CC(C)C(O)(C(=O)OC[C@@H]1CC[N+]2([O-])CCCC12)C(C)O (stereo not given in full),inactive,inactive,inactive,inactive
CCCCCCCC1CCC(=O)O1 (stereo not given),inactive,inactive,inactive,inactive
CC12CCC(C1)C(C)(C)C2=O (stereo not given),inactive,inactive,inactive,inactive
CC1(C)C2CC[C@]3(C)C(CC=C4[C@@H]5C[C@@](C)(CO)[C@@H]6C[C@@]5(CC[C@]43C)C(=O)O6)[C@@]2(C)CC[C@@H]1O (stereo not given in full),inactive,inactive,inactive,inactive
CC(=O)Nc1ccccc1O,inactive,inactive,inactive,inactive
O=c1ccc2cc3ccoc3c(O)c2o1,inactive,inactive,inactive,inactive
C/C=C(\C)C(=O)O[C@H]1C[C@@]2(C)CCC(C(C)C)C2(O)CC[C@@]1(C)O (stereo not given in full),inactive,inactive,inactive,inactive
COc1cccc(OC)c1C(=O)O,inactive,inactive,inactive,inactive
N[C@@H](CSS(=O)(=O)O)C(=O)O,inactive,inactive,inactive,inactive
CC(C)(OC1OC(CO)C(O)C(O)C1O)[C@H]1Oc2ccc3ccc(=O)oc3c2[C@H]1O (stereo not given in full),inactive,inactive,inactive,inactive
CCCCc1ccc(O)cc1,inactive,inactive,inactive,inactive
CC(O)[C@H]1CC[C@H]2[C@@H]3CC[C@H]4C[C@@H](O)CC[C@]4(C)[C@H]3C(=O)C[C@]12C (stereo not given in full),inactive,inactive,inactive,inactive
C=C[C@@H]1CN2CC[C@@H]1C[C@H]2[C@H](O)c1ccnc2ccc(OC)cc12,inactive,inactive,inactive,inactive
C[C@H]1O[C@@H](O[C@H]2CC[C@@]3(C)C(CC[C@]4(C)C3C=C[C@]35OC[C@@]6(CCC(C)(C)C[C@H]63)[C@@H](O)C[C@]54C)[C@]2(C)CO)[C@H](O)[C@@H](O[C@@H]2O[C@H](CO)[C@@H](O)[C@H](O)[C@H]2O)[C@H]1O (stereo not given in full),inactive,inactive,inactive,inactive
CC(O)C1C(=O)N2C(C(=O)O)=C(SC3CNC(C(=O)N(C)C)C3)C(C)C12 (stereo not given),inactive,inactive,inactive,inactive
